# In the library only some 9.1% were active in any assay of this set; here they are far more common.
# M1 ag: M1 muscarinic receptor agonists, primary screen, CHO-M1 cells, Fluo-4 calcium, agonist mode; Muscarinic acetylcholine receptor M1; Fluo-4 calcium fluorescence; stronger effect = higher value; B-score at 10 µM; actives 3% (n = 64,000); AID 626, 2007;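 active means fluorescence rise, raw or as B-score row- and column-corrected plate score, outside the 99.7% band of its plate's samples, either direction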
# D1 mod: D1 CRE-luciferase signal change, two-sided – cell-based, HEK293 D1, dopamine EC30, D1 allosteric modulator project, primary screen; actives 5.9% (n = 58,000); dopamine EC30 potentiation; actives deviate in either direction; B-score at 10 µM; D(1A) dopamine receptor (Homo sapiens), P21728;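 active means luminescence count or its row- and column-corrected plate score outside the 99.7% band of the plate's sample wells, on either side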
# Htt clearance: clearance of mutant huntingtin inclusions, primary screen, imaging, HeLa Exon1htt(103Q)mCFP, confocal imaging. aggregate imaging; zero = plate's median compound well. inhibition, % at 1.5 µM. actives 0.42% (n = 47,000). AID 853, 2007;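 active means inhibition of aggregate fluorescence above about 70%, also judged a hit by eye on the cell image, limit read from the data, passing the limit was not always enough; inconclusive means no rule stated for this call; inactive means not judged a hit on image review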;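 further: cells exposed to compound for three days before fixation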
# M1 antagonist: antagonists of rat M1 muscarinic receptor; Muscarinic acetylcholine receptor M1 (Rattus norvegicus), P08482; AID 628, 2007; actives 3.4% (n = 64,000); B-score at 10 µM; CHO-M1 cells, Fluo-4 calcium, ACh EC80 antagonist mode; stronger effect = lower value;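 active means calcium fluorescence response, raw or row-and-column corrected B-score, differing from the plate sample mean either way at a set confidence level, mostly lower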
# Target sequence (P08482 whole entry, looked up): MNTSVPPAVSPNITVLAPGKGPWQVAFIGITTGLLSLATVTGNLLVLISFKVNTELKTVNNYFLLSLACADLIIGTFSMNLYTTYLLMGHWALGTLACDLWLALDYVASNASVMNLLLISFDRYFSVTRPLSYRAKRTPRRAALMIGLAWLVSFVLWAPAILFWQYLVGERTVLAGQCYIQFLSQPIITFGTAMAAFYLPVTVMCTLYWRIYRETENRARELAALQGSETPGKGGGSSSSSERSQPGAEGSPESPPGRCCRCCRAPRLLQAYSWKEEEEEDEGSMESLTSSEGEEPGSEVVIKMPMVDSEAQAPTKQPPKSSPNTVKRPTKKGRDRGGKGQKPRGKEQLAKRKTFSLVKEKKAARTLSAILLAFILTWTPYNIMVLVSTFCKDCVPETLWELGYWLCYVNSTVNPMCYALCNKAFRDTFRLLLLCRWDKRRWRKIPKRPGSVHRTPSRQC
# M1 agonist conf: rat M1 muscarinic receptor agonists, confirmation, CHO-M1 cells, Fluo-4 calcium, duplicate retest; shares compounds with M1 ag; Fluo-4 calcium fluorescence, agonist mode; actives lie on both sides; fluorescence change (max-min) at 10 µM; actives 19% (n = 1,700);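 active means fluorescence change differs from the solvent-only DMSO control mean at a set confidence level in both duplicate runs; inconclusive means differs from solvent-only control mean in just one of two runs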;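 further: an EC20 dose of acetylcholine follows compound addition during the same imaging run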
# M4 agonist ctr: agonist activity at rat M4 receptor, confirmation, counter-screen for M1 allosteric modulator project, cell-based, agonist mode; shares compounds with M1 ag; CHO M4/Gqi5 cells, Fluo-4 calcium fluorescence; actives lie on both sides; fluorescence change (max-min) at 10 µM; actives 9% (n = 1,700);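 active means fluorescence change differing from the plate's solvent-only control wells at 99.7% confidence in both duplicates, whether higher or lower; inconclusive means differs from solvent controls in only one of two duplicates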
# A number is an active result; n = inactive; u = inconclusive; x = not tested or not shown.
SMILES,M1 ag,D1 mod,Htt clearance,M1 antagonist,M1 agonist conf,M4 agonist ctr
CCCCCCc1nc2ccccc2c(=O)n1NC(=O)c1c(O)c2cccc3c2n(c1=O)CC3,x,x,n,x,x,x
COc1cc2ccccc2cc1C(=O)Nc1ccc(N2CCN(C)CC2)cc1,5.9,n,x,-8,-24,n
Cc1nc(N)nc(-c2ccccc2O)n1,x,x,n,x,x,x
CCOC(=O)c1c(C)n(C)c2ccc(OCC(O)Cn3nc(C)cc3C)cc12 (configuration not stated),2.7,n,n,n,u,n
COc1ccc(C2C3=C(CCCC3=O)Nc3nc4ccccc4n32)c(OC)c1OC (configuration not stated),n,n,x,n,x,x
CC(=O)N1C(=O)C(=C2C=C(C)OC(C)=C2)c2ccccc21,28,n,x,n,u,n
CCOC(=O)c1csc(NC(=O)c2ccccc2)n1,n,n,n,n,x,x
CS(=O)(=O)N1CCN(CC2CC3C=CC2C3)CC1 (configuration not stated),37,n,x,-6.8,208,n
O=C(CN1C(=O)c2ccccc2C1=O)N1CCCCC1,n,x,x,n,x,x
O=C1C(Cl)=C(NCC2CCCO2)C(=O)N1CCc1ccccc1 (configuration not stated),n,n,x,n,x,x
O=C(NCCCO)NC12CC3CC(CC(C3)C1)C2,x,x,n,x,x,x
CCCC(c1nnnn1CCc1ccccc1)N1CCC(C(N)=O)CC1 (configuration not stated),x,x,n,x,x,x
CCOC(=O)c1cc2c(=O)n3ccccc3nc2n(CCOC)c1=NC(=O)c1ccncc1,2.2,n,x,n,n,n
CCc1nc2ccccc2n1CCC(C)C,x,n,n,x,x,x
Cc1ccc(NC(=O)N(Cc2ccc3c(c2)OCO3)Cc2cc3cc4c(cc3[nH]c2=O)OCCO4)cc1,n,n,n,n,x,x
OC(CN1CCN(c2cccc(C(F)(F)F)c2)CC1)c1c[nH]c2ccccc12 (configuration not stated),n,n,n,n,x,x
CCOC(=O)c1cc2c(=O)n3cccc(C)c3nc2n(Cc2ccco2)c1=NC(=O)c1cccnc1,40,n,x,n,180,n
COc1cc(C2CC(=O)c3c([nH]c(C(=O)OCCOC(C)C)c3C)C2)cc(OC)c1OC (configuration not stated),3.2,n,n,n,-33,n
O=C(c1ccccc1)N1CCN(C2CC(=O)N(CCc3ccccc3)C2=O)CC1 (configuration not stated),n,x,n,n,x,x
Cc1ccsc1C1C=C(c2cccc(Br)c2)Nc2ncnn21 (configuration not stated),34,n,x,n,836,793
O=C(C1CCN(S(=O)(=O)c2cccc3nsnc23)CC1)N1CC=C(c2ccccc2)CC1,7.5,n,x,n,n,n
Cc1ccc2nc(Nc3ccc4[nH]c(=O)[nH]c4c3)c(-n3nc(C)cc3C)nc2c1,20,n,n,n,-23,n
CC(=O)Nc1nc(C)c(-c2csc(Nc3ccc(O)cc3)n2)s1,6.4,n,x,-2,n,u
COc1ccc(C2CC(=O)c3cnc(N4CCN(Cc5ccccc5)CC4)nc3C2)cc1 (configuration not stated),n,n,n,n,x,x
CSc1ccc(C2Nc3ccccc3-c3cc(C)nn32)cc1 (configuration not stated),n,n,x,n,x,x
SMILES,M1 ag,D1 mod,Htt clearance,M1 antagonist,M1 agonist conf,M4 agonist ctr
O=C(NCCCN1CCCC1=O)NC12CC3CC(CC(C3)C1)C2,5.7,n,n,n,n,n
O=C(Cn1ncc2c(=O)oc3ccccc3c21)N1CCCN(Cc2ccccc2F)C1,6,n,x,n,n,n
Nc1ccc(Sc2nnnn2-c2ccccc2)c(Cl)c1,n,n,x,n,x,x
CC(=O)N(c1ccccc1)c1c(F)c(F)c(F)c(F)c1F,3.9,n,n,n,n,n
Cc1nnc(SCC(=O)NCC2CCCCC2)n(N)c1=O,x,x,n,x,x,x
COc1cc(-c2nc3ccccc3s2)ccc1O,x,x,n,x,x,x
CC1(C)Cc2c(c(-c3ccco3)[nH]c(=O)c2C#N)CS1,24,x,x,n,n,n
CC(=O)C(Sc1nn(C)c(=S)s1)C(=O)Nc1ccccc1 (configuration not stated),n,n,n,n,x,x
COc1cccc(N2CCN(c3c4c(nc5ncnn35)CCC4)CC2)c1,6.7,n,n,n,n,n
CCN1CCCC1CN=Cc1c(O)n(-c2ccccc2)c(=O)c2ccccc12 (configuration not stated),5.7,n,u,n,n,n
CN(C)c1ccnc(NCc2ccccc2)c1C#N,n,n,n,n,x,x
O=C(NC1=NCCS1)C1Cc2ccccc2CN1C(=O)c1ccccc1 (configuration not stated),n,n,x,n,x,x
CNC(=O)c1nnn(Cc2ccccc2)c1NC(=O)C(F)(F)F,n,n,n,n,x,x
Nc1c(C(=O)NCc2ccc3c(c2)OCO3)c2nc3ccccc3nc2n1CCCN1CCOCC1,-2.6,n,x,n,n,n
Cc1ccc2c(c1)-c1c(cnn1CC(=O)N1CCCN(Cc3ccccc3F)C1)CO2,3.4,-2.9,x,n,u,n
O=C(c1ccco1)N1CCN(CC2CC3C=CC2C3)CC1 (configuration not stated),6.2,n,n,-2.4,u,n
Cc1cc(N2CCN(S(=O)(=O)c3ccc(Cl)cc3)CC2)c2ccccc2n1,5.2,n,n,-7.4,n,n
COC(=O)c1ccc(OCC2c3cc(OC)c(OC)cc3CCN2C(=O)c2ccco2)cc1 (configuration not stated),11,x,x,-2.4,n,u
COc1ccccc1C1C=C(c2ccc(Cl)cc2)Nc2nc(NS(C)(=O)=O)nn21 (configuration not stated),54,n,x,n,88,n
CCC(=O)N[C@@H]1CC(C(C)(C)NC(=O)CC)CC=C1C (some centres not stated),n,n,x,n,x,x
O=C(O)C1CCC(=O)N1Cc1ccccc1Cl (configuration not stated),n,n,x,n,x,x
CCOC(=O)C1CCCN(CCC(=O)Nc2ccc3c(c2)CCC3)C1 (configuration not stated),16,n,x,-3.6,150,n
C=CCSc1nnc(-c2ccncc2)n1-c1ccc(OCC)cc1,1.7,n,n,n,n,n
O=C1c2ccccc2C(=O)N1CSc1ncccn1,n,n,x,n,x,x
COc1ccc(NC(=O)C23CCC(C)(C(=O)C2)C3(C)C)cc1 (configuration not stated),n,n,n,n,x,x
Nc1ccc2c(C(F)(F)F)cc(=O)oc2c1,26,n,n,n,171,n
CCCC(C)C(=O)Nc1ccc(C(N)=O)cc1 (configuration not stated),n,n,n,n,x,x
